dFosB act = activators of mouse delta FosB homodimer. purified delta FosB, TAMRA-CDK5 oligo fluorescence polarization; percent of positive-control signal above neutral wells. 340,000 tested, 0.99% active. AID 493131. activation, % at 25 µM. P13346;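 active = mean activation above about 17%, with every replicate also reaching it, limit read from the data, passing the limit was not always enough; inconclusive = only one of the two conditions met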
Target sequence (P13346 whole entry, looked up): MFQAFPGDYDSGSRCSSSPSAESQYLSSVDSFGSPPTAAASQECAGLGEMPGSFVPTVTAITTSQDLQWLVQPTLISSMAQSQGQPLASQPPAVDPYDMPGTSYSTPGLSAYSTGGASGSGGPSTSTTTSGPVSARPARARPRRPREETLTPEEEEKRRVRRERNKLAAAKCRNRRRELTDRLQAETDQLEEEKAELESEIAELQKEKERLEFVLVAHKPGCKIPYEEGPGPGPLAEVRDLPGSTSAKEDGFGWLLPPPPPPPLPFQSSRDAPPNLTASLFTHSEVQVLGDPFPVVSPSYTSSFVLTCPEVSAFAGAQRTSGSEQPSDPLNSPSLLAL
Yeast superoxide = yeast age-related superoxide inhibition as caloric restriction mimetic; S. cerevisiae aged cells, superoxide DHE fluorescence; stronger effect = lower value; AID 2690; superoxide response (% of plate mean), % at 10 µM; 330,000 tested, 0.18% active;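 active = superoxide response under a set limit, about three screen SD below normal, cut at about 65% in these data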;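 also: yeast aged for seven days with compound at 30 °C before DHE staining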
NALP1 inh = inhibitors of NALP1 inflammasome in yeast | S. cerevisiae NALP1/ASC/caspase-1 growth, X-gal OD620, 72 h | 280,000 tested, 0.61% active | inhibition, % at 10 µM; in the data active = inhibition mostly above about 24%, no sharp cut-off; inactive = mostly below about 32%
UBC13 polyUb = inhibitors of human UBC13 polyubiquitin chain formation. P61088. TR-FRET. inhibition, % at 20 µM. 330,000 tested, 0.47% active; in the data active = inhibition above about 45%, passing the limit was not always enough; inconclusive = no clear call, values can overlap the other calls
Target sequence (P61088 whole entry, looked up): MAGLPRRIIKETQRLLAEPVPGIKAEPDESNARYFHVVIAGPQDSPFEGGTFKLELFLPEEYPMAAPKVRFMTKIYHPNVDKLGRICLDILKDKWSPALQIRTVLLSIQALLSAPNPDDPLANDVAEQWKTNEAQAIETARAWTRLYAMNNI
NR3A LBD binder = modulators (binders) of human NR3A ligand-binding domain. NR3A LBD differential scanning fluorimetry, Tm shift; 0% = protein alone, 100% = glycine-bound protein. Tm shift relative to glycine control, % at 25 µM. 340,000 tested, 2.5% active. AID 1259313;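 active = melting temperature shift of at least 10% of the positive control shift, at one fixed dose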
Of the large screens only hits and unclear results are named; the others gave an inactive call. The list is not random: actives were taken first. Their share in the collection is about 4.3%.

COCCn1c(=S)[nH]c2cc(C(=O)N3CCc4ccccc43)ccc2c1=O	none
Cn1c(=O)[nH]c(=O)c2c1nc(Br)n2Cc1cccc(Br)c1	none
Oc1cccc(Nc2nc(-c3ccccc3)nc3ccccc23)c1	NR3A LBD binder 28
COc1ccc(NC(=O)CC2C(=O)N(c3ccc(Cl)cc3)C(=S)N2NC(=O)c2cccc(F)c2)cc1 (stereo not given)	NR3A LBD binder 16
CC(C)(C)NC(=O)C[C@H]1C[C@H](C(=O)N2CCOCC2)[C@@]2(CCC3CCCC3)c3[nH]c4cc(-c5ccco5)ccc4c3CCN2C1=O	none (no result: NALP1 inh, UBC13 polyUb)
CN(C)c1ccc(C(CNS(=O)(=O)c2ccc3ccccc3c2)c2c[nH]c3ccccc23)cc1 (stereo not given)	NR3A LBD binder 16
CCN1CCN(CCC(=O)Nc2ccc(Br)cc2)CC1	NR3A LBD binder 10
Cc1ccc(S(=O)(=O)N2CCN(c3nn(C)c(=O)n(C)c3=O)CC2)cc1C	none (no result: NALP1 inh)
CCCCN(C1CCS(=O)(=O)C1)S(=O)(=O)c1ccc(OC)c(OC)c1 (stereo not given)	none (no result: NALP1 inh)
O=[N+]([O-])c1ccc(/C=N/NC(=S)Nc2ccccc2)o1	none
O=C(NNC(=O)C12CC3CC(CC(C3)C1)C2)c1ccccc1[N+](=O)[O-]	none
CCOc1cc(-c2nc(-c3ccncc3)no2)cc(OCC)c1OCC	NALP1 inh 22
COc1ccccc1CNC(=O)CN1C(=O)NC2(CCCCCCC2)C1=O	none (no result: NALP1 inh)
COc1c(C(=O)NNC(=O)c2ccccc2)csc1Br	NR3A LBD binder 12
Cc1cc(C(=O)NCCc2ccc(S(N)(=O)=O)cc2)c(C)o1	none
CCOC(=O)c1ccccc1NS(=O)(=O)c1ccc(C)cc1	none
NS(=O)(=O)c1ccc(N2N=C(c3ccc(Br)cc3)CC2c2ccc(F)cc2)cc1 (stereo not given)	NR3A LBD binder 39
CNc1nc2c3ccccc3n(C(C)=O)c2s1	NR3A LBD binder 18
O=C(CNc1cccc2ccccc12)N/N=C/c1ccc([N+](=O)[O-])cc1	NR3A LBD binder 14
CC(=O)Nc1ccc(C(=O)OCC(=O)Nc2ccccc2Sc2ccccc2)cc1	none
CN(c1ccccc1)c1nc(N)c([N+](=O)[O-])c(Nc2ccccc2F)n1	none
FC(F)(F)c1cc(NC2CCCCC2)ccn1	none
Cc1ccc(NC(=O)COC(=O)C2=NN(c3ccccc3)C(=O)CC2)c(Br)c1	none (no result: NALP1 inh)
CCOc1ccc(C(=O)CC(=O)C(=O)NCCc2ccc(OC)c(OC)c2)cc1	NR3A LBD binder 24.5
O=S(=O)(c1ccccc1)N1CCN(C(=S)Nc2ccc(Br)cc2)CC1	none
CCOc1cc(CNn2cnnc2SCC(=O)NC(C)(C)C)ccc1OCC(=O)NC(C)(C)C	none
COc1ccc(/C=N\NC(=O)c2ccccc2F)cc1COc1ccc(F)cc1	none
CCOC(=O)c1sc2nccc(OC)c2c1N=CNOC	none
O=S(=O)(CC(CN1CCCCC1)N1CCCCC1)c1ccc2ccccc2c1 (stereo not given)	NALP1 inh 55 (no result: Yeast superoxide, UBC13 polyUb)
Cc1ccc(S(=O)(=O)N2CCCCC2CCNC(=O)C(=O)NCc2ccco2)cc1 (stereo not given)	NR3A LBD binder 18 (no result: NALP1 inh)
Cc1cc(Br)ccc1SCC(=O)OCC(O)=C(C#N)c1nc2ccccc2[nH]1	none (no result: Yeast superoxide, NALP1 inh, UBC13 polyUb)
CCN1CCc2c(sc(NC(=O)c3ccc(S(=O)(=O)N(CC)c4ccccc4)cc3)c2C(N)=O)C1	dFosB act 40.8
C=CCN=C(NC#N)SC	Yeast superoxide 42.7
Oc1ccc(/C=N/N2CCCCC2)c(O)c1	NR3A LBD binder 33
O=S(=O)(c1ccc2nc(Nc3ccccc3)ccc2c1)N1CCCCC1	NR3A LBD binder 30
CC1(C)Cc2c(sc(NC(=O)C(=O)N3CCN(CCO)CC3)c2C(N)=O)CO1	none
COc1ccccc1NC(=O)NCCc1c[nH]c2ccccc12	none (no result: NALP1 inh)
Cc1ccc(-c2cc(C#N)c(=O)n(Cc3c(Cl)cccc3Cl)c2)cc1	dFosB act inconclusive
Cc1ccc(S(=O)(=O)N2CCN(S(=O)(=O)N3CCOCC3)CC2)c(C)c1	NALP1 inh 42.8
CC(C)c1ccccc1OCC(=O)Nc1ccc2[nH]ncc2c1	none (no result: NALP1 inh)
CCCCC1=C(C(=O)OCC)C(C(=O)OCC)Oc2ccccc21 (stereo not given)	NR3A LBD binder 18.1 (no result: NALP1 inh, UBC13 polyUb)
CC1=NNC(=O)C1CC(=O)N/N=C/c1ccc(C)o1 (stereo not given)	NR3A LBD binder 18 (no result: dFosB act, NALP1 inh)
COc1cccc(F)c1C(C[N+](=O)[O-])c1c(N)n(C)c(=O)n(C)c1=O (stereo not given)	NALP1 inh active
O=S(=O)([O-])C(c1ccccc1)[n+]1ccccc1 (stereo not given)	NR3A LBD binder 21.1 (no result: NALP1 inh)
CCOc1ccc(C(=O)C(CN2CCOCC2)c2ccccc2)cc1 (stereo not given)	NALP1 inh 84.5 (no result: UBC13 polyUb)
O=C1CCCC/C1=C/NCc1ccc(F)cc1	none
CCc1ccccc1N(CC(=O)NCc1ccco1)C(=O)CCC(=O)Nc1nccs1	none
Cc1cc(-c2nnc(CCC(=O)N3CCN(Cc4cccc(F)c4)CC3)o2)c(C)o1	none
CCN(c1ccccc1)S(=O)(=O)c1ccc(C(=O)N(CCCN(C)C)c2nc3c(C)cccc3s2)cc1	none
Fc1ccc(-c2nnc3ccc(N4CCCC4)nn23)cc1	none
CCCNC(=O)OCc1cccnc1Sc1ccc(C)cc1	none
COc1ccc(S(=O)(=O)N(C)Cc2cccs2)cc1Br	NALP1 inh 41.0
COc1cccc(C(=O)NNC(=O)c2ccccc2)c1	none
COc1ccc(C(=O)N/N=C/c2ccc(OC(=O)c3cccc4ccccc34)c([N+](=O)[O-])c2)cc1	NR3A LBD binder 12
CCCc1[nH]nc2c1C(c1ccoc1)C(C#N)=C(N)O2 (stereo not given)	NALP1 inh 58
CCOC(=O)C1Oc2ccccc2C(c2ccc(OC)cc2)=C1C(=O)OC (stereo not given)	NR3A LBD binder 12.7 (no result: NALP1 inh, UBC13 polyUb)
Cc1ccc(S(=O)(=O)NCC(c2ccc3c(c2)OCO3)N2CCN(c3ccccc3)CC2)cc1 (stereo not given)	none (no result: NALP1 inh)
COc1cc(CN(C2CC2)S(=O)(=O)c2ccccc2Br)cc(OC)c1	NR3A LBD binder 14.0 (no result: NALP1 inh, UBC13 polyUb)
O=C(NCCc1nccs1)C1CCC(=O)N(Cc2cccc(C(F)(F)F)c2)C1 (stereo not given)	none
COc1ccc(NC(=S)NNc2ccc(S(=O)(=O)Nc3ccccc3C(=O)O)cc2[N+](=O)[O-])cc1	NR3A LBD binder 15.9
COC(=O)c1[nH]c2ccc(C)cc2c1NC(=O)C1=COCCO1	none
Clc1ccc(-c2ccnc3nc(N4CCOCC4)nn23)c(Cl)c1	none (no result: Yeast superoxide, NALP1 inh, UBC13 polyUb)
CCCc1cc(=O)[nH]c(Nc2ccc(Cl)cc2)n1	none
O=C1c2cccc3cccc(c23)C(=O)N1/N=C/c1ccc(O)cc1O	NR3A LBD binder 25
C#CCOCCOCCOCCNc1nc(N2CCN(C(=O)[C@H](CCCCN)n3cc(CCC(=O)O)nn3)CC2)nc(N2CCN(C(=O)[C@H](Cc3ccc(O)cc3)n3cc(CCO)nn3)CC2)n1	none (no result: Yeast superoxide, NALP1 inh, UBC13 polyUb)
COc1ccc(C2/C=C\CN(C(=O)NC(C)C)CC(=O)N2Cc2ccc(F)cc2)cc1 (stereo not given)	none
COc1ccc(C(=O)c2ccc3oc(-c4ccc(OC)cc4)c(-c4ccc(O)cc4)c3c2)cc1	NR3A LBD binder 11 (no result: NALP1 inh)
